A selection: hits, their analogues and other compounds. The true share with any hit is near 19%.
IL-1B inflam inh: inflammasome signaling inhibition, IL-1 beta readout. THP-1 LPS/ATP IL-1B secretion, AlphaLISA, 16 h; active compounds read low. activity change, % at 57.5 µM. hit rate 4.7% among 360,000; in the data active = activity change below about -50%; inconclusive = mostly about -30% to -49%; also: % is scaled to controls: 0 for no effect and ±100 for the full control effect
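Secreted IL-1B measured by AlphaLISA bead assay after 16 h compound exposure of THP-1 cells; compounds (final up to 57.5 uM) added 1 h before LPS (250 ng/mL) and ATP (1.25 mM) stimulation; lower signal means less secretion.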
HepG2 tox: HepG2 cytotoxicity, counter-screen for TGF-b inhibitors. Potency, µM (highest dose often 46.1 µM), for inactives: top-dose activity change, negative = cytotoxicity, most hits filed as cytotoxic. HepG2 CAGA-GFP viability, ATP luminescence, 18 h. AID 588856. hit rate 0.76% among 410,000; also: potency is read from the fitted curve at half-maximal effect
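CellTiter-Glo luminescence gave cytotoxicity after 18 hours at 37 degrees C. The cells were HepG2 CAGA-GFP in 1% FBS DMEM, stimulated with 500 pg/mL TGF-beta after compound addition. %Activity was normalised to no-cell wells (complete cell-killing) and DMSO (no toxicity), and curves were fitted and classified.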
TGFb inhibitor: blocks TGF-b signaling | AID 588855 | Potency, µM (series often up to 46.1 µM), inactives show at the top dose activity, negative = inhibition, most hits filed as inhibitors | HepG2 CAGA-GFP TGF-b/SMAD3 reporter, GFP fluorescence, 18 h; TGF-beta stimulated, 500 pg/mL final | hit rate 1.2% among 410,000; also: potency is read from the fitted curve at half-maximal effect; % is scaled to controls: 0 for no effect and ±100 for the full control effect; nearly all actives have a fitted effect of over 65% in size
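First, reporter cells (HEPG2 CAGA-GFP) rested 2 h at 37 degrees C. Next, compounds were pinned in and TGF-beta added to 500 pg/mL final. After 18 h, GFP was imaged per cell and summed per well.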
ASM inhibitor: inhibitors of human secretory acid sphingomyelinase; P17405; placental ASM, HMU-PC fluorogenic substrate, 60 min; Potency, µM (doses to about 57.5 µM), without a hit: at the highest dose activity change, negative = inhibition, usual class: inhibitors; hit rate 0.006% among 340,000; AID 504937; also: potency is read from the fitted curve at half-maximal effect
Target sequence (P17405 47-631 limits assumed): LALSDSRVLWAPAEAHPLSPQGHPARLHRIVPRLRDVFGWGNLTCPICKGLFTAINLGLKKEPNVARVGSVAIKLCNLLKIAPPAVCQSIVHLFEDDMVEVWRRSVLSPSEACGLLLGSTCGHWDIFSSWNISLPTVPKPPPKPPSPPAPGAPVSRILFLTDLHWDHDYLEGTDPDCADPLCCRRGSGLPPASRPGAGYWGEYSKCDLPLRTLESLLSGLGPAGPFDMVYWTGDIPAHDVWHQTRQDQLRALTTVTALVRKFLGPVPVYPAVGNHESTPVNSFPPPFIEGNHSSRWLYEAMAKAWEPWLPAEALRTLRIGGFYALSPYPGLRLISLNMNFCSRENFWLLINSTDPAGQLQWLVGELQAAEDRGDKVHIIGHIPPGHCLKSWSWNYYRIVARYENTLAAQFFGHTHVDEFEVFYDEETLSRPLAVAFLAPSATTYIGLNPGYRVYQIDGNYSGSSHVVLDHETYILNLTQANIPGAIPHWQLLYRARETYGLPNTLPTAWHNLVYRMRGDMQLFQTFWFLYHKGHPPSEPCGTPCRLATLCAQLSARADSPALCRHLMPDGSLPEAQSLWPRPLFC
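Fluorescence read-out (Ex 386 nm, Em 447 nm) after stopping the reaction at pH 10. Enzyme: ASM from human placenta; substrate HMU-PC0, 9 uM final; 60 min, 37 °C. Compound preincubation 10 min, ambient temperature.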
TDP1 cell CPT: DT40-hTDP1 cell growth loss with CPT. AID 686979. Potency, µM (doses to about 46.2 µM), for inactives: at the top dose activity change, negative = growth inhibition, actives largely listed as inhibitors. chicken DT40 Tdp1-/-;hTDP1 cells + 20 nM CPT, ATP luminescence, 48 h. hit rate 12% among 420,000; also: potency is read from the fitted curve at half-maximal effect; % is scaled to controls: 0 for no effect and ±100 for the full control effect; nearly all actives have a fitted effect of over 55% in size
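Chicken DT40 Tdp1-/- cells complemented with human TDP1, 400 cells/well, exposed to compounds plus 20 nM camptothecin for at least 48 h at 37 C; viability read as ATP content by CellTiter-Glo luminescence.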
DT40 TDP1 no CPT: qHTS for Inhibitors of human tyrosyl-DNA phosphodiesterase 1 (TDP1): qHTS in cells in absence of CPT. hit rate 15% among 420,000. DT40 Tdp1-/- hTDP1 cells, no CPT, ATP luminescence, 48 h. Potency, µM (top dose mostly 46.2 µM), for inactives: top-dose activity change, negative = growth inhibition, hits mostly inhibitors. AID 686978, 2013; also: potency is read from the fitted curve at half-maximal effect; % is scaled to controls: 0 for no effect and ±100 for the full control effect; nearly all actives have a fitted effect of over 55% in size
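Camptothecin absent (DMSO only). Human TDP1-complemented DT40 knockout cells, 400 cells/well, 37 °C for minimum 48 hr; ATP measured via CellTiter-Glo, 30 min dark incubation, luminescence.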
Numbers without * were called inactive; i = inactive; ? = inconclusive; . = not tested or not shown; [ ] = dose if it differs, or a comment. Unless noted, calls follow the shape of the dose curve; as a rule, active = well fitted curve in the direction sought with a large enough effect; inconclusive = small, poorly fitted or top-dose-only effect, or another doubt; inactive = no such curve, though single readings can be large; an effect the other way counts as inactive or inconclusive.

SMILES	IL-1B inflam inh	HepG2 tox	TGFb inhibitor	ASM inhibitor	TDP1 cell CPT	DT40 TDP1 no CPT
COC(=O)C1=C(C)N(Cc2ccccc2)C(=NCCc2c[nH]c3ccccc23)N[C@H]1c1cccc(F)c1	-50*	-101%	?	-15%	5.2µM*	2.6µM*
Cc1cccc(NC(=O)c2cccc(OC(=S)N3CCOCC3)c2)c1	17	-2%	-9%	16%	?	15µM*
Cc1ccccc1C1(CC(=O)N2CCCCC2C)CC(=O)N(Cc2cccnc2)C1=O (stereo unspecified)	.	.	.	.	17%[9.04 µM]	?
CCN1CCN(C(c2cccnc2)c2c(NC(=O)c3ccco3)sc(C)c2C)CC1 (stereo unspecified)	?	-5%	-4%	8%	16µM*	23µM*
OCC1(CCOc2ccccc2)CCN(Cc2ccc3c(c2)OCCO3)CC1	0	0%	21%	1%	5%	-8%
Cc1occc1C(=O)N/N=C/C=C/c1ccccc1[N+](=O)[O-]	-62*	-10%	-12%	-2%	7%	1%
CC(C)[C@@H](C(=O)N1CCCC1)N1C(=O)N2CCc3c([nH]c4ccccc34)[C@@]2(C)C1=O	-13	-73%	-21%	-4%	?	?
C=CCn1c(SCC(=O)Nc2sccc2C(N)=O)nc2sc(CC)cc2c1=O	-30	-16%	8%	-9%	?	26µM*
CCOc1ccccc1C(=O)NCC(=O)NNC(=O)CN(C)S(=O)(=O)c1ccc(Cl)cc1	-4	-15%	-2%	-1%	21µM*	12µM*
CCN(CC)c1ccc(/C=C2\SC(N)=NC2=O)cc1	-9	1%	19%	11%	-2%	-19%
Cc1nc2ccccn2c1CN(C)C(=O)C1CCC(=O)N(Cc2cccc(F)c2)C1 (stereo unspecified)	16	13%	6%	3%	-6%	0%
CC1(C)NC(=S)NC1=S	-13	-3%	23%	2%	1%	-22%
Cc1ccc(CN2CCN(/N=C/c3cc(Br)cc(Br)c3O)CC2)cc1	-12	-1%	-4%	-8%	?	21µM*
Cc1csc(NC(=O)CSc2nc(C(C)C)nc3c2c(=O)n(C)c(=O)n3C)n1	6	-22%	-2%	-8%	10µM*	4.6µM*
Cc1ccc(CNC(=O)COC(=O)CCC(=O)c2cccs2)cc1	20	9%	10%	-2%	1%	9%
CC1(C)C[C@@H]2C[C@@](C)(CN2C(=O)c2ccccc2)C1	15	-19%	-9%	2%	?	15µM*
Cc1ccc(NC(=O)CSc2nc3ccccc3nc2Cc2ccccc2F)cc1F	.	-2%	0%	.	17%	1%
O=C(CC(Cl)(Cl)Cl)N1CCN(/[N+]([O-])=N/Oc2ccc([N+](=O)[O-])cc2[N+](=O)[O-])CC1	.	-112%	?	.	.	.
COc1cc(OC)c(N(C)S(=O)(=O)c2cccc(C(=O)Nc3nc(C)cs3)c2)cc1Cl	16	-16%	?	-8%	16µM*	?
CCOc1ccc(-n2c(-c3ccc(OC)cc3)c[n+]3c2CCCCC3)cc1	-70*	-2%	?	-2%	0.21µM*	0.029µM*
Cc1ccc(C2=NCCn3c2c2ccc([N+](=O)[O-])cc2[n+]3[O-])cc1	8	-35%	?	-8%	4.1µM*	10µM*
CN1CCN(c2c(F)cc3c(=O)c(C(=O)O)cn4c3c2SCC4)CC1	-3	7%	16%	3%	13µM*	12µM*
COCC#Cc1cnc2c(c1)C(=O)N([C@H](C)CO)C[C@H](C)[C@@H](CN(C)S(=O)(=O)c1ccccc1)O2	20	-3%	-12%	.	11%	0%
Cc1ccc(CSc2ccc(S(=O)(=O)N3CCCC3)cn2)cc1	-1	0%	0%	-6%	-13%	-24%
COc1ccccc1NC(=O)Cc1coc2cc(C)ccc12	-6	1%	-8%	-1%	-12%	?
SMILES	IL-1B inflam inh	HepG2 tox	TGFb inhibitor	ASM inhibitor	TDP1 cell CPT	DT40 TDP1 no CPT
CCOc1ccc(-c2cc(C(=O)Nc3cccc(C(F)(F)F)c3)[nH]n2)c(C)c1	2	-32%	-19%	.	?	?
Cc1ccc2c(=O)cc(C(=O)Nc3c(C(=O)c4ccc(F)cc4)oc4ccccc34)oc2c1C	.	-8%	-2%	.	-17%	-5%
O=[N+]([O-])c1nn(-c2ccc3c(c2)OCCO3)n(O)c1=NCCC1=CCCCC1	-3	3%	-16%	-7%	-26%	-27%
COc1ccc(CCN2C(=O)N(c3ccc(F)cc3)C(=O)C2CC(=O)Nc2ccccc2)cc1 (stereo unspecified)	.	-15%	?	.	?	?
CCOc1ccc(CNC(=O)C2CCCN(c3nc4c(C)cc(C)cc4s3)C2)cc1 (stereo unspecified)	.	-8%	-4%	.	18µM*	?
COc1ccc(CNc2ncnc3ccc(-c4cccc(NS(C)(=O)=O)c4)cc23)c(OC)c1	.	.	.	.	18µM*	15µM*
CN(C)CCNC(=O)c1cc2c(s1)-c1ccccc1OC2	-23	3%	10%	i	16µM*	?
N#Cc1ccccc1Oc1ccccc1C=O	25	-23%	-12%	4%	?	16µM*
Cc1sc(NC(=O)c2ccc(OCC(C)C)cc2)c(C(N)=O)c1-c1ccc(Cl)cc1Cl	-17	-4%	-21%	189%	9.2µM*	7.3µM*
COCCCNc1nc(NCc2cccc(Cl)c2)c2cnn(C)c2n1	.	-23%	-15%	.	?	18µM*
O=C(NC1CCCC1)C(c1ccncc1)N(C(=O)Cc1cccs1)c1cccc(F)c1 (stereo unspecified)	9	2%	16%	4%	-8%	-24%
CC(=O)c1cccc(S(=O)(=O)N2CCC(c3nc4ccccc4[nH]3)CC2)c1	-8	5%	-4%	0%	-21%	-15%
CC(C(=O)NCc1ccc(Cl)cc1)n1ccc2cc(S(=O)(=O)N3CCCCCC3)ccc21 (stereo unspecified)	.	-3%	-1%	.	?	18µM*
CC(C(c1ccc2c(c1)OCO2)c1c(N)n(C)c(=O)n(C)c1=O)[N+](=O)[O-] (stereo unspecified)	-12	-7%	?	7%	?	16µM*
C=CCn1c(=O)c(C(=O)Nc2ccc(C)cn2)c(O)c2ccccc21	43	7%	26%	-1%	?	18µM*
O=C(Nc1ccccc1)Nc1ccc(F)c([N+](=O)[O-])c1	-90*	-35%	?	-6%	16µM*	16µM*

Compound activity: PubChem, National Center for Advancing Translational Sciences (NCATS)
